# Measurements published in PubChem BioAssay AID1463 (National Center for Advancing Translational Sciences (NCATS), 2008).
# The whole screen tested about 280,000 compounds, of which about 2,600 (0.93%) were called active. A call without a number means that no potency is given here. Inconclusive results (about 8%) are left out. The call rests on the fitted dose curve; in most records, active means well fitted curve in the direction sought with a large enough effect; inconclusive means small, poorly fitted or top-dose-only effect; inactive means flat fitted curve, though single readings scatter. For the sample, actives were picked, then their nearest neighbours and some compounds at random.
# Assay: Counterscreen qHTS for Inhibitors of Tau Fibril Formation, Fluorescence Polarization; further: nearly all actives have a fitted effect of over 55% in size
# Conditions: tau K18 P301L (four-repeat tau fragment) Alexa594 fluorescence, heparin fibrillization; series mostly up to 57.7 µM
# Excerpt: NIH Molecular Libraries Probe Production Network [MLPCN]
# NIH Chemical Genomics Center [NCGC]
# Assay Provider: Carlo Ballatore, University of Pennsylvania
# The microtubule-associated protein tau is an abundant protein in the axons of neurons that stabilizes microtubules. With its ability to modulate microtubule dynamics, tau contributes directly or indirectly, to key structural and regulatory cellular functions. Particularly important is the influence tau exerts on axonal transport, which allows signaling molecules, trophic factors and other essential cellular constituents to travel along the axons. Under pathological conditions, tau becomes sequestered into insoluble aggregates called neurofibrillary tangles. This phenomenon is believed to have pathological consequences by promoting axonal transport deficits that ultimately lead to synaptic dysfunction and neuronal loss. To identify inhibitors of tau aggregation, a heparin-induced tau fibril formation assay was used that employed a recombinantly expressed fragment of tau, K18 (Q242-E372), bearing a P301L mutation (Gustke et al. 1994; Hong et al. 1998). […] Total fluorescence (555 nm excitation and 632 nm emission) was measured to identify fluorescent or absorbent compounds at this wavelength. Such compounds may be artifacts that interfere with the Alexa 594 Tau fluorescence polarization assay.
# Gustke, N., B. Trinczek, et al. (1994). "Domains of tau protein and interactions with microtubules." Biochemistry 33(32): 9511-22.
# Hong, M., V. Zhukareva, et al. (1998).
# Li, W. and V. M. Lee (2006). "Characterization of two VQIXXK motifs for tau fibrillization in vitro." Biochemistry 45(51): 15692-701.
# von Bergen, M., S. Barghorn, et al. (2001). "Mutations of tau protein in frontotemporal dementia promote aggregation of paired helical filaments by enhancing local beta-structure." J Biol Chem 276(51): 48165-74.
# NCGC Assay Protocol Summary:
# For screening, 2 uL/well human K18 P301L (15 uM unlabeled and 0.24 uM Alexa 594-labeled tau final concentrations) in reagent buffer (100 mM sodium acetate pH 7) was dispensed into black solid 1536-well plates (Grenier) using a solenoid-based dispenser. Following transfer of 23 nL compound or DMSO vehicle by a pin tool, 2 uL/well heparin (20 uM final concentration) in reagent buffer was added and the plate centrifuged 15 s at 1000 RPM. Plates were incubated 6 hr at 37 C and then 1 uL/well ThT (30 uM final concentration) was added. After a 1 hr ambient incubation, the plates were read by an Envision (Perkin Elmer) to monitor Alexa 594 FP (555 nm excitation and 632 nm emission).
# Keywords: NIH Roadmap, MLPCN, MLI, MLSMR, NCGC, qHTS, tau, tauopathies, Alzheimer's disease, fibril, neurodegeneration, aggregation
# Potency means the concentration at half of the fitted maximal effect; tags describe the fitted curve by direction and shape or compound fluorescence and quenching.
row,SMILES,Potency
1,Oc1ccc(N2CCN(C(=S)NCc3ccccc3)CC2)cc1,inactive
2,CCN(c1ccc(Cl)cc1)S(=O)(=O)c1nnc(NC(=O)c2ccco2)s1,inactive
3,CSc1ccccc1-c1nnc(NC(=O)c2ccc3c(c2)OCCO3)o1,inactive
4,Cc1ccc2[nH]cc(CCCN3C(=O)c4ccccc4C3=O)c2c1,25.1 µM [quencher] (active)
5,O=C(Nc1ccc(S(=O)(=O)N2CCC(c3nc4ccccc4s3)CC2)cc1)c1ccccc1F,inactive
6,O=C(CC1SC(=Nc2ccccc2)N(Cc2ccccn2)C1=O)Nc1cccc(Cl)c1 (centres undefined),10 µM [quencher] (active)
7,O=C(Nc1cccc(C(F)(F)F)c1)c1cnccn1,inactive
8,CCN(CC)c1ccc2c(Nc3ccccc3)c(C=O)c(=O)oc2c1,inactive
9,CCOC(=O)c1c(NC(=O)CSc2cn(CC)c3ccccc23)sc2c1CCC2,inactive
10,O=C(CSCc1cnn(-c2ccccc2)c1-n1cccc1)NCc1ccc(Cl)cc1,inactive
11,C[n+]1ccc(/C=C/c2c[nH]c3ccccc23)cc1,inactive
12,CC(=O)Nc1ccc(NC(=O)C2CCCN(S(=O)(=O)c3ccc4c(c3)CCCC(=O)N4)C2)cc1 (centres undefined),inactive
13,Cc1cccc(C2CC(=O)Oc3c2c(=O)n(C)c2ccccc32)c1 (centres undefined),inactive
14,Nc1nc(SCc2ccccc2Cl)n[nH]1,inactive
15,COc1cccc(CC(=O)Nc2ccc(-c3csc(C)n3)cc2)c1,inactive
16,CCOC(=O)N1CCN(CCC(=O)Nc2cc(OC)ccc2OC)CC1,inactive
17,CC(=O)OC1=C(C(C)=O)N(Cc2ccccc2)S(=O)(=O)c2ccccc21,inactive
18,Cc1nn(Cc2ccc(F)cc2)c(C)c1NC(=O)c1cc(CC(C)C)on1,inactive
19,COc1ccc(C)cc1NC(=O)CCc1c(C)nn(-c2ccc(N3CCOCC3)nn2)c1C,inactive
20,Cc1ccc2nc(-c3cccnc3)c(NC3CCCC3)n2c1,inactive
21,CC1(C)N=C(SCc2ccccc2Cl)c2ccccc2N1,12.6 µM [quencher] (active)
22,CCOc1cccc(CNC(=O)c2ccc(N3CCCC3)c(NC(=O)Nc3ccccc3CC)c2)c1,inactive
23,Cc1ccc(OC(=O)CCC(=O)Nc2ccc(Br)cc2)cc1,inactive
24,COc1cccc(/C=N/NC(=O)c2[nH]nc3c2CCc2ccccc2-3)c1O,inactive
25,Cc1cc2c(cc1S(=O)(=O)CCC(=O)Nc1ccc(OC(F)(F)F)cc1)OCC(=O)N2,inactive

row,SMILES,Potency
1,COc1cccc(NC(=S)N(CCc2c(C)[nH]c3ccccc23)Cc2ccco2)c1,12.6 µM [quencher] (active)
2,O=C(Nc1ccc(F)cc1F)c1ccc2c(=O)n3c(nc2c1)CCCCC3,inactive
3,COc1ccc(Cl)cc1NC(=O)c1oc(C)nc1C,inactive
4,O=[N+]([O-])c1cc(S(=O)(=O)Nc2cccc(Cl)c2)ccc1N=Nc1c(O)[nH]c2ccccc12,14.1 µM [quencher] (active)
5,Cc1nc2cc3c(cc2s1)OCO3,inactive
6,Cc1ccc(Nc2nc(-c3ccc(O)cc3O)cs2)nc1,8.91 µM [quencher] (active)
7,CCOC(=O)Cn1c(=O)n(C2CCCCC2)c2nc(-c3cccc(OC)c3)nc(C(N)=O)c21,inactive
8,COc1ccc(C(=O)NCC(c2ccc(N(C)C)cc2)N2CCc3ccccc32)c(OC)c1 (centres undefined),inactive
9,Fc1ccc(-c2nn(-c3ccccc3Cl)c3c2cnc2ccccc23)cc1,inactive
10,COc1ccc(OC)c(CNC(=O)c2c3c(nc4ccccc24)C(=O)N(C2CCCCC2)C3)c1,inactive
11,COc1ccc(NC(=O)c2cnc(Nc3ccc(C)c(Cl)c3)c3ccccc23)cc1OC,inactive
12,CN(C)CCCNC(=O)c1ccc2[nH]c3ccccc3c2c1,inactive
13,Cc1nc(N2CCC(C)CC2)c2c(C)c(C(=O)Nc3cc(F)ccc3C)sc2n1,inactive
14,Cc1cc(Nc2ccccc2)nc(N)n1,inactive
15,CCCNc1ncnc2c1c(-c1ccccc1)cn2-c1ccc(OCC)cc1,inactive
16,O=C(Cn1c(=O)n(-c2ccc(F)cc2)c(=O)c2sccc21)Nc1cccc(C(F)(F)F)c1,inactive
17,CCOc1ccc(-n2c(C)nc3c(cnn3-c3ccc(C)cc3)c2=O)cc1,inactive
18,CCc1cc2c(cc3c(=O)n(CC(=O)N4CCN(c5cc(Cl)ccc5C)CC4)ncn32)s1,inactive
19,C=C(C)COc1ccc(-c2n[nH]c(C)c2-c2ccccc2)c(O)c1,15.8 µM [quencher] (active)
20,CCCc1cc(-c2nc(-c3ccc(C)cc3)cs2)ccn1,inactive
21,CC1=Nc2cc(C(=O)NCc3ccc(C)cc3)ccc2Sc2ccc(Cl)cc21,inactive
22,CCOc1ccc(NC(=O)c2c(NC(=O)Cc3ccccc3)sc3c2CCCCC3)cc1,inactive
23,CCC(=O)N1CCc2cc(CNS(=O)(=O)c3ccc(Br)s3)ccc21,inactive
24,CCOc1ccc2nc(Nc3nc4ccc(NC(C)=O)cc4s3)sc2c1,15.8 µM [quencher] (active)
